Laboratory results from the supplement of paper PMC13380429.

Tested on: Vero E6 infected with SARS-CoV-2
Test: inhibition of SARS-CoV-2 cytopathic effect; higher = more antiviral protection, active = above 15
Settings: 48 h

Measured: inhibition of SARS-CoV-2 cytopathic effect

COc1ccc(C(C)(C)C)cc1CN[C@H]1C2CCN(CC2)[C@H]1C(c1ccccc1)c1ccccc1 [maropitant]
inactive: 1 nM 2.55% | 8.33 nM 0.73% | 100 nM -1.99% | 833.33 nM -1.66% | 10000 nM 12.5%

Oc1c(CN2CCCC2)cc(COCc2ccccc2)c2cccnc12
inactive: 1 nM -1.11% | 8.33 nM -0.88% | 100 nM 0.87% | 833.33 nM -0.42% | 10000 nM 2.93%

CC(C)(Cc1c[nH]c2ccc(Cl)cc12)NCCOc1ccccc1OCC1CC1
inactive: 1 nM 0.45% | 8.33 nM -0.91% | 100 nM 0.78% | 833.33 nM -2.24% | 10000 nM -19.4%

Nc1ccc(S(=O)(=O)Nc2cnc3ccccc3n2)cc1 [sulfaquinoxaline]
inactive: 1 nM -0.58% | 8.33 nM 1.74% | 100 nM -1.77% | 833.33 nM -2.18% | 10000 nM 1.39%

O=C(Nc1cc(C(F)(F)F)cc(C(F)(F)F)c1)Nc1c(Br)cc(Br)cc1-c1nnn[nH]1
inactive: 1 nM 1.22% | 8.33 nM 1.04% | 100 nM -0.61% | 833.33 nM -2.22% | 10000 nM -3.2%

CO[C@@]1(NC(=O)CSCC#N)C(=O)N2C(C(=O)O)=C(CSc3nnnn3C)CS[C@@H]21 [cefmetazole]
inactive: 1 nM 1.84% | 8.33 nM 1.39% | 100 nM 1.15% | 833.33 nM 2.93% | 10000 nM 2.49%

CNC(=O)[C@@H](Cc1ccccc1)N(C)C(=O)[C@@H](Cc1ccc2ccccc2c1)N(C)C(=O)/C=C/CC(C)(C)N [tabimorelin]
inactive: 1 nM 0.97% | 8.33 nM -0.49% | 100 nM -1.39% | 833.33 nM 2.19% | 10000 nM 0.56%

Cc1cc(-c2ccccc2)nnc1NCCN1CCOCC1 [minaprine]
inactive: 1 nM 0.27% | 8.33 nM 0.75% | 100 nM -0.02% | 833.33 nM 1.16% | 10000 nM 1.01%

CC(C)(C)NCC(O)c1cc(Cl)c(N)c(Cl)c1 (stereo not given) [clenbuterol]
inactive: 1 nM -0.45% | 8.33 nM -0.13% | 100 nM 1.96% | 833.33 nM -0.35% | 10000 nM -2.77%

CC1(C)S[C@@H]2[C@H](NC(=O)[C@H](N)c3ccc(O)cc3)C(=O)N2[C@H]1C(=O)O [amoxicillin]
inactive: 1 nM -2.41% | 8.33 nM -1% | 100 nM -0.76% | 833.33 nM -0.16% | 10000 nM -2.88%

O=c1[nH]c(=O)n([C@H]2C[C@H](O)[C@@H](CO)O2)cc1F [floxuridine]
inactive: 1 nM 1.42% | 8.33 nM 1.34% | 100 nM -1.95% | 833.33 nM -2.04% | 10000 nM -4.05%

CCOc1cc(OCC)c(C(=O)CCC(=O)O)cc1OCC [trepibutone]
inactive: 1 nM -2.61% | 8.33 nM 0.72% | 100 nM -0.04% | 833.33 nM -0.1% | 10000 nM 0.69%

CCOc1nc2c(N)ncnc2n1CC
inactive: 1 nM -1.28% | 8.33 nM 2.22% | 100 nM -1.47% | 833.33 nM 1.94% | 10000 nM -1.72%

Cc1ccnc2c1CCCC2C(N)=S (stereo not given) [isotiquimide]
inactive: 1 nM 2.13% | 8.33 nM 1.38% | 100 nM 1.08% | 833.33 nM 1.85% | 10000 nM 2.59%

COc1ccccc1CC(=N)N1C[C@@H]2C(=O)CCC(c3ccccc3)(c3ccccc3)[C@@H]2C1
inactive: 1 nM -0.54% | 8.33 nM 2.21% | 100 nM 1.93% | 833.33 nM 3.76% | 10000 nM -2.17%

C[C@H]1C[C@H]2[C@@H]3CCC4=CC(=O)C=C[C@]4(C)[C@@]3(F)[C@@H](O)C[C@]2(C)[C@@]1(O)C(=O)CO [betamethasone]
inactive: 1 nM 0.395% | 8.33 nM -1.08% | 100 nM 2.04% | 833.33 nM 1.69% | 10000 nM -0.195%

NCC(CS(=O)(=O)O)c1ccc(Cl)cc1 (stereo not given) [saclofen]
inactive: 1 nM 0.43% | 8.33 nM 0.42% | 100 nM -1.16% | 833.33 nM 4.89% | 10000 nM 1.7%

CN1CCOC(c2ccccc2)c2ccccc2C1 (stereo not given) [nefopam]
inactive: 1 nM 1.99% | 8.33 nM 0.54% | 100 nM 2.72% | 833.33 nM -1.03% | 10000 nM -1.47%
